HPGD inh – inhibitors of human 15-hydroxyprostaglandin dehydrogenase (HPGD) | purified HPGD, NADH fluorescence kinetic, PGE2 substrate | Potency, µM, for inactives: top-dose activity change, negative = inhibition, actives largely listed as inhibitors | 150,000 compounds, 4.3% hits | P15428; active = well fitted inhibition curve with a large enough effect, not every such curve was filed as active; inconclusive = small, poorly fitted or top-dose-only effect, or another doubt; inactive = no such curve, though single readings can be large or run the other way; also: potency is read from the fitted curve at half-maximal effect
Target sequence (P15428 whole entry, looked up): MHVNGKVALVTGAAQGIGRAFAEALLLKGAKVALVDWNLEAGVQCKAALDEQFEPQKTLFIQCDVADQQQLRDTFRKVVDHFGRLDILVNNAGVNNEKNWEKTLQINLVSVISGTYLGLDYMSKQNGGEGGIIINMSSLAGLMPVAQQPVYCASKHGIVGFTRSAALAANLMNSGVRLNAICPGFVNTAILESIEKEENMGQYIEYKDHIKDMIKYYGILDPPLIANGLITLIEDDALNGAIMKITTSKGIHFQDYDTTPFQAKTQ
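NADH formation kinetics: reaction with 30 uM PGE2 and 1 mM NAD+ (final), 20 nM enzyme, Tris-HCl pH 8 with Tween 20, after 15 min compound preincubation at room temperature. Fluorescence change, last versus first of five reads.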
PNC assembly inh – perinucleolar compartment assembly inhibition; PC3M PTB-GFP, PNC prevalence imaging, 16 h; stronger effect = lower value; activity change (PNC), negative = inhibition, % at 10 µM; 140,000 compounds, 3.1% hits;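 active = readout at or below -70, meaning at least 70% loss of cells showing the perinucleolar compartment, a nuclear body marking cancer cells; inconclusive = readout between -30 and a set limit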;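 also: plate controls were DMSO wells for no effect and camptothecin positive control wells for full effect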
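PC3M cells stably expressing PTB-GFP, 750–1000 cells/well, treated 16 h at 37 °C with compound (23 nl of library stock), in duplicate. After paraformaldehyde fixation and Hoechst stain, imaged at 20x; PNC prevalence scored by image analysis.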
12-hLO inh – inhibitors of human 12-lipoxygenase (ALOX12); P18054; purified 12-hLO, xylenol orange hydroperoxide absorbance; Potency, µM (top dose mostly 57.1 µM), for inactives: top-dose activity change, negative = inhibition, most hits filed as inhibitors; 150,000 compounds, 0.12% hits; also: potency is read from the fitted curve at half-maximal effect; nearly all actives have a fitted effect of over 55% in size
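Hydroperoxide output read as Fe(III)-xylenol orange absorbance, 573-to-405 nm ratio, after 30 min reaction with 40 uM arachidonic acid. Enzyme: 150 nM purified human 12hLO, 15 min compound preincubation; 25 mM Hepes pH 7.0, room temperature.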
GLA inh pH 4.5 – inhibitors of human alpha-galactosidase A at pH 4.5. purified enzyme, 4-MU-alpha-Gal fluorescence, pH 4.5. activity change, negative = inhibition, % at 105 µM. 230,000 tested, under 10 active;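 also: 0% = full activity with enzyme and -100% = basal without enzyme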
aGal spleen mod – alpha-galactosidase A (human) modulation | P06280 | human spleen homogenate, 4MU-alpha-Gal fluorescence, 40 min | Potency, µM (highest dose often 80 µM), without a hit: at the top dose activity change, negative = inhibition, most hits filed as inhibitors | 240,000 compounds, 0.008% hits | AID 2107;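 also: potency is read from the fitted curve at half-maximal effect; 0% = enzyme with vehicle and -100% = no enzyme basal signal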
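Spleen homogenate 1 ug + cpd (titration) + 4-MU-alpha-D-galactopyranoside 1 mM; 37C 40 min; 50 mM citrate/phosphate pH 5.0, 0.01% Tween-20; stop pH 10; fluorescence 365/440; AC50 via Hill.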
ALDH1A1 block – blocks purified human ALDH1A1 activity; P00352; Purified ALDH1A1, NADH fluorescence, propionaldehyde substrate; Potency, µM (top dose mostly 75.3 µM), inactives show at the top dose activity, negative = inhibition, most hits filed as inhibitors; 220,000 compounds, 7.3% hits; active = well fitted inhibition curve with a large enough effect, not every such curve was filed as active; inconclusive = small, poorly fitted or top-dose-only effect, or another doubt; inactive = no such curve, though single readings can be large or run the other way;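 also: potency is read from the fitted curve at half-maximal effect; plate controls were no enzyme wells and a reference inhibitor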
* marks the source's active call; other numbers are inactive results; [ ] = another dose, or the depositor's remark. A selection: hits, their analogues and other compounds. The true share with any hit is near 10%. Unless noted, calls follow the shape of the dose curve; as a rule, active = well fitted curve in the direction sought with a large enough effect; inconclusive = small, poorly fitted or top-dose-only effect, or another doubt; inactive = no such curve, though single readings can be large; an effect the other way counts as inactive or inconclusive. Unless noted, % is scaled to controls: 0 for no effect and ±100 for the full control effect.

What do the screens show for `O=C(Nc1ccc2nc(-c3ccco3)[nH]c2c1)c1cccs1`?
HPGD inh: inconclusive; PNC assembly inh: 326; 12-hLO inh: 9%; GLA inh pH 4.5: -1; aGal spleen mod: 3%; ALDH1A1 block: 7.1µM*

What do the screens show for `CC1=CC(=C2C(=O)c3ccccc3C2=O)C=C(C)N1Cc1ccco1`?
HPGD inh: -16%; PNC assembly inh: 37; 12-hLO inh: -28%; GLA inh pH 4.5: -14; aGal spleen mod: -21%; ALDH1A1 block: 7.9µM*

What do the screens show for `CC(OC(=O)CC(NC(=O)c1ccccc1Cl)c1ccccc1)C(=O)Nc1cccc(Cl)c1Cl` (stereo not given)?
HPGD inh: -6%; PNC assembly inh: 38; 12-hLO inh: -1%; GLA inh pH 4.5: -2; aGal spleen mod: 4%; ALDH1A1 block: -1%

What do the screens show for `Cc1ccc(NC(=S)N(CCN(C)C)Cc2cc3cc(C)cc(C)c3[nH]c2=O)cc1`?
HPGD inh: -4%; PNC assembly inh: -116*; 12-hLO inh: 0%; GLA inh pH 4.5: 4; aGal spleen mod: -17%; ALDH1A1 block: 13%

How did COc1ccccc1CNC(=O)CSc1ccccc1 do in these assays?
GLA inh pH 4.5: 9; aGal spleen mod: -3%; ALDH1A1 block: -1%

Results for O=C(CCc1nc2ccccc2[nH]1)Nc1ccc2c(c1)OCO2 ?
HPGD inh: -13%; PNC assembly inh: 40; 12-hLO inh: -5%; GLA inh pH 4.5: -15; aGal spleen mod: 1%; ALDH1A1 block: 10µM*

What do the screens show for `CN(C)C(=O)c1ccc(-c2cc(NCc3cccnc3)ncn2)cc1`?
aGal spleen mod: 3%; ALDH1A1 block: inconclusive

What do the screens show for `CCCCCCNC(=O)Cc1c(O)c2ccccc2[nH]c1=O`?
HPGD inh: inconclusive; PNC assembly inh: inconclusive; 12-hLO inh: -8%; GLA inh pH 4.5: -4; aGal spleen mod: 0%; ALDH1A1 block: inconclusive

Results for O=C1N=C(N2CCOCC2)S/C1=C1\C(=O)N(Cc2ccccc2)c2ccc(Br)cc21 ?
HPGD inh: -4%; PNC assembly inh: 39; 12-hLO inh: -4%; GLA inh pH 4.5: -6; aGal spleen mod: -2%; ALDH1A1 block: inconclusive

What do the screens show for `CC(C)(N)C(=O)N[C@@H]1C(=O)N2[C@@H]1SC(C)(C)[C@H]2C(=O)O`?
HPGD inh: -9%; 12-hLO inh: 2%[11.4 µM]; ALDH1A1 block: -2%[13.5 µM]

How did COc1ccc(CCNC(=O)CSc2ccccc2)cc1OC do in these assays?
HPGD inh: -12%; PNC assembly inh: 10; 12-hLO inh: 0%; GLA inh pH 4.5: 5; aGal spleen mod: 2%; ALDH1A1 block: -4%

How did O=C(Nc1ccccc1N1CCCC1)c1cc2ccccc2o1 do in these assays?
HPGD inh: -23%; PNC assembly inh: -26; 12-hLO inh: 2%; GLA inh pH 4.5: -5; aGal spleen mod: 2%; ALDH1A1 block: 28µM*

How did Cc1ccc(CN(C)C(=O)c2cc(COc3ccc(F)cc3Cl)on2)o1 do in these assays?
GLA inh pH 4.5: -4; aGal spleen mod: -10%; ALDH1A1 block: 7.1µM*

Results for CCCc1[nH]n(-c2ccc(F)cc2)c(=O)c1C=Nc1ccc(C)cc1 ?
HPGD inh: -4%; PNC assembly inh: 34; 12-hLO inh: 3%; GLA inh pH 4.5: 0; aGal spleen mod: 4%; ALDH1A1 block: 6%

Results for COc1ccc(NC(=O)Cn2ncc(Cl)c(Cl)c2=O)cc1S(=O)(=O)N1CCOCC1 ?
HPGD inh: -4%; PNC assembly inh: -26; 12-hLO inh: -4%; GLA inh pH 4.5: -4; aGal spleen mod: 7%; ALDH1A1 block: 11µM*

Results for CSc1nc(N)nc(SC2C=CCCC2)c1C#N (stereo not given) ?
HPGD inh: -19%; PNC assembly inh: 12; 12-hLO inh: -6%; GLA inh pH 4.5: -11; aGal spleen mod: -1%; ALDH1A1 block: 13µM*

What do the screens show for `O=C(Nc1ccc(N2C(=O)C3C4C=CC(C4)C3C2=O)cc1)Nc1cccnc1` (stereo not given)?
HPGD inh: 18µM*; PNC assembly inh: -25; 12-hLO inh: -2%; GLA inh pH 4.5: -19; aGal spleen mod: 5%; ALDH1A1 block: inconclusive
